Source: PubChem BioAssay
This is a sample that favours compounds with a hit; in the whole collection about 3.5% have one here.
Anthrax LF prot: Bacillus anthracis LF protease inhibitors, primary screen, biochemical, multiplex microsphere, MLPCN library; inhibition, % at 10 µM; 0.12% of 360,000 active; multiplex microsphere protease cleavage assay; Lethal factor (Bacillus anthracis), P15917; further: plate controls were buffer without enzyme for full effect and enzyme alone for no effect
BoNT A protease: BoNT/A light chain protease inhibitors, primary screen, biochemical, flow cytometry, MLPCN library | multiplex microsphere protease substrate cleavage | inhibition, % at 10 µM | Botulinum neurotoxin type A light chain protease (Clostridium botulinum A str. ATCC 3502) | 0.17% of 360,000 active; further: plate controls were buffer without enzyme for full effect and enzyme alone for no effect
Bead autofluor: counter-screen for toxin protease inhibitors: compound fluorescence. compound autofluorescence counterscreen, microsphere flow cytometry; hits give high values. fluorescence intensity (test concentration not listed). 3.1% of 360,000 active; in the data active means fluorescence intensity above about 16000; inconclusive means no clear call, values can overlap the other calls
BoNT F protease: BoNT/F light chain protease inhibitors, primary screen, biochemical, flow cytometry, MLPCN library. Botulinum neurotoxin type F light chain protease (Clostridium botulinum). Multiplex microsphere protease cleavage assay. inhibition, % at 10 µM. 0.22% of 360,000 active; in the data active means inhibition above about 35%, passing the limit was not always enough; inconclusive means no clear call, values can overlap the other calls; further: plate controls were buffer without enzyme for full effect and enzyme alone for no effect
* = called active by the depositor; u = inconclusive; ! = not active in a repeat. Unless noted, no stated cut-off is given here; in the data, active means inhibition above about 30%; inconclusive means no clear call, values can overlap the other calls; inactive means below that.

SMILES	Anthrax LF prot	BoNT A protease	Bead autofluor	BoNT F protease
O=C(CC(C(=O)O)N1CCOCC1)Nc1ccc(Cl)cc1 (stereo not drawn)	0	1	19713*	2
S=C(Nc1cccnc1)NC1CC2CCC1C2 (stereo not drawn)	0	0	5007	-2
O=c1[nH]c(=O)n(Cc2ccco2)c2c1C(C(F)(F)F)(C(F)(F)F)N=C(C1CCCCC1)N2	-15	2	20476*	2
Cc1ccc(-c2cc(C(=O)N3CCCCC3)c3ccccc3n2)cc1C	0	1	5204	5
Cc1ccc(C)c(NC(=O)CCC(=O)N/N=C/c2ccc[nH]2)c1	-1	-1	21086*	-3
COc1ccc(NC(=O)CC2C(=O)N(CCc3ccccc3)C(=S)N2Cc2cccnc2)cc1 (stereo not drawn)	0	-3	20810*	-6
O=C1CC(N2CCN(c3cccc(C(F)(F)F)c3)CC2)C(=O)N1c1ccccc1 (stereo not drawn)	-2	u	20561*	4
COc1ccc(-c2cn3c(C)c(C(=O)NC(C)C)sc3n2)cc1	-8	-1	23094*	-2
CCC(=O)N1c2ccc(S(=O)(=O)N3CCN(c4ccc([N+](=O)[O-])cc4)CC3)cc2CC1C (stereo not drawn)	1	0	5601	2
CCN(Cc1ccccc1)C(=O)Cn1c(=O)n(CC(=O)NCc2ccco2)c(=O)c2sccc21	-9	0	21886*	1
COC(=O)CN(c1ccccc1)S(=O)(=O)c1ccccc1	-4	-2	6968	-23
CSc1ncc(C(=O)Nc2cccc(Cl)c2)c(C)n1	5	0	3798	17
O=c1c2cc(N3CCOCC3)ccc2[nH]c(=S)n1CCCN1CCCCCC1	-5	u	21083*	-5
COCCCNC(=O)/C=C/c1cccc(Cl)c1	-3	0	20665*	-2
COc1ccc(NC(=O)c2cccc(-c3ccc(O)cc3)c2)cn1	0	2	5372	-3
O=C(Cc1ccc([N+](=O)[O-])cc1)Nc1cccc(C(=O)N2CCCCC2)c1	7	0	4063	-2
CC(C)CNC(=O)c1ccc2c(c1)C(=O)N(Cc1ccco1)C2=O	-10	2	3807	9
Cc1cccc(N2CCN(S(=O)(=O)c3ccc4c(c3)CCN4C(=O)CCC(=O)O)CC2)c1C	-2	-2	24315*	-1
COc1ccc(C(=O)N2CCN(S(=O)(=O)c3ccc(F)cc3)CC2)cc1OC	-1	0	2477	-1
O=C(Nc1cccc2ccccc12)c1nn(C23CC4CC(CC(C4)C2)C3)cc1[N+](=O)[O-]	-2	-2	24019*	-4
O=C(CC1SC(N2CCCC2)=NC1=O)Nc1ccc(C(=O)N2CCN(c3cccc(Cl)c3)CC2)cc1 (stereo not drawn)	-2	-1	5305	9
CN(CC(=O)N1CCCC1)S(=O)(=O)c1cc(Cl)ccc1Cl	0	u	22425*	-6
c1ccc2[nH]c(-c3ccnc4ccccc34)nc2c1	0	0	17421*!	-5
CCC(C)(C(=O)NC1CCCC1)N(C(=O)c1cnccn1)c1c(C)n(C)n(-c2ccccc2)c1=O (stereo not drawn)	0	u	21671*	3
CCOC(=O)C1C(=O)NC(N2CCOCC2)=NC1c1ccco1 (stereo not drawn)	0	-1	3097	-12
SMILES	Anthrax LF prot	BoNT A protease	Bead autofluor	BoNT F protease
CCOC(=O)Cc1csc(NC(=O)CSc2nnc(-c3ccncc3)o2)n1	-3	-1	4305	-9
CSCC[C@H](NC(=O)OC(C)(C)C)C(=O)N1CCC(C(=O)N[C@H](C(=O)O)C(C)C)CC1	-1	-1	10667	-5
CN(C)/C=C(/C(=O)c1ccc(Cl)cc1Cl)S(=O)(=O)c1ccc(Cl)cc1	-2	0	9207	8
Cc1cc2nc(-c3ccccn3)c(-c3ccccn3)nc2cc1C	-1	2	3456	11
Cc1cccc(C)c1NC(=O)CN(C)C(=O)[C@H](C)NC(=O)c1ccco1	-6	-1	3049	-9
Cc1ccc(S(=O)(=O)NCC(=O)OC(C(=O)c2ccccc2)c2ccccc2)cc1 (stereo not drawn)	4	0	10342	-8
O=C(CSc1ccc([N+](=O)[O-])cc1)Nc1nnc(C2CC2)s1	-2	0	3971	-5
O=C(CC1C(=O)NCCN1C(=O)Nc1ccccc1)Nc1ccc(F)cc1 (stereo not drawn)	-8	-10	4628	u
Cc1ccc(CSc2nnc(SCC(=O)N/N=C/C=C/c3ccccc3[N+](=O)[O-])s2)cc1	-1	-1	1917	-2
C/C=C/C(=O)OCC(=O)Nc1cc([N+](=O)[O-])ccc1Cl	-2	0	2100	-2
CCOC(=O)c1[nH]c2ccc(OC)cc2c1NC(=O)c1nonc1C	-8	0	4476	-5
OC(Cn1c2ccccc2c2ccccc21)C[n+]1cccc2ccccc21 (stereo not drawn)	-3	u	20032*	-19
COC(=O)C1=C(C)OC(N)=C(C#N)C1c1ccccc1F (stereo not drawn)	-3	0	10345	-4
CN(C)c1ccc(N/C=C/C(=O)c2ccc(F)cc2)cc1	-2	u	20250*	7
Cc1ccc(NC(=O)COC(=O)C2CCC2)cc1S(=O)(=O)N1CCOCC1	3	0	4340	-4
Cc1cc(C)nc(SCC(=O)c2c(N)n(C)c(=O)n(C)c2=O)n1	2	u	23309*	0
CCC(=O)c1cc2c(C)cc(=O)oc2c(C)c1OC	-2	1	22529*	3
COc1cccc(OCc2cc(C(=O)N3CCN(C(C)=O)CC3)no2)c1	-2	-2	4411	-2
CC(C)NC(=O)c1cccc(Cn2cc(Cl)cn2)c1	-2	1	22543*	3
O=[N+]([O-])c1ccccc1/C=C/CN1CCSCC1	10	3	3131	u
CCOC(=O)CC1=C(C(=O)OCC)C2(C(=O)Nc3ccccc32)C(C#N)=C(N)O1 (stereo not drawn)	-1	-1	4337	1
CCCn1[nH]cc(SC)c(=O)c1=O	1	u	16432*	0
O=C1CCC(C(=O)Nc2ccccc2)N1 (stereo not drawn)	2	1	2985	-2
CCOC(=O)C1CCN(Cc2cnc(Oc3ccc(C(C)(C)C)cc3)s2)CC1	-4	-1	21136*	-3
CC(=O)c1cccc(OCC(=O)Nc2ccccc2N2CCOCC2)c1	0	0	2888	3
CNC(=O)NC(=O)C(OC(=O)CCNS(=O)(=O)c1ccccc1)c1ccccc1 (stereo not drawn)	-10	-42	18283*	-70
COC(=O)c1ccccc1NC(=O)Oc1ccc(F)cc1	-3	-1	16560*	-3
CC(=O)N(Cc1cc(=O)[nH]c2ccccc12)c1ccc(C)cc1	2	0	2709	3
CC(C)(C)CC(=O)Nc1cc2c3c(c1)CCC(=O)N3CCC2	3	3	4615	13
CC1(C)N=C(c2ccc(Cl)cc2)C(=O)N1	-2	0	23886*	-4
